The results in this text go back to PubChem BioAssay (EPA / NIEHS).

Usually AC50 stands for the midpoint of the concentration-response curve, whichever way the signal moves.

Active and inactive are the calls of the source. Rule for the calls: active = hit-call score of the fitted dose curve at least 0.9, where 1 is the maximum; inactive = score below 0.9.

A short description of the experiment: ATG_NF_kB_CIS: Attagene CIS-FACTORIAL HepG2 Assay for human Nuclear Factor Kappa B (NF-kB) (AID 2282991). The following applies: HepG2 Attagene cis-factorial NF-kB reporter mRNA; actives raise or lower the signal. How it is done: ATG_CIS is a cell-based, multiplexed-readout assay that uses HepG2, a human liver cell line, with measurements taken at 24 hours after chemical dosing in a 24-well plate.ATG_NF_kB_CIS is one of 52 assay component(s) measured or calculated from the ATG_CIS assay. It is designed to make measurements of mRNA induction, a form of inducible reporter, as detected with fluorescence intensity signals by Reverse transcription polymerase chain reaction (RT-PCR) and Capillary electrophoresis technology.Data from the assay component ATG_NF_kB_CIS was analyzed into 1 assay endpoint. This assay endpoint, ATG_NF_kB_CIS, was analyzed with bidirectional fitting relative to DMSO as the negative control and baseline of activity. Using a type of inducible reporter, measures of mRNA for gain or loss-of-signal activity can be used to understand the reporter gene at the transcription factor-level as they relate to the gene NFKB1. Furthermore, this assay endpoint can be referred to as a primary readout, because this assay has produced multiple assay endpoints where this one serves a reporter gene function. To generalize the intended target to other relatable targets, this assay endpoint is annotated to the dna binding intended target family, where the subfamily is NF-kappa B.
Human liver HepG2 cells are transiently transfected with multiple reporter transcription units (MRTUs) in 6-well plates using FuGene 6 reagent (Roche; 3 ml FuGene/1 mg DNA). The MRTU constructs are regulated by a cis-regulating element (promoter). […] A major difference between the CIS and TRANS system is that in CIS activities of endogenous TFs are measured, whereas the TRANS assay evaluates changes in activities of exogenous, chimeric NR-Gal4 proteins. […] At the end of 24 hour incubation, total RNA was isolated using TriZol reagent (Invitrogen). The isolated RNA is then reverse-transcribed using oligo(dT) primer and Mo-MLV reverse transcriptase (Invitrogen) with DNAse I (Ambion) treatment for 30 min. The one-tenth of the produced cDNA was amplified by PCR using Taq DNA polymerase (Invitrogen) and two reporter sequence-specific primers. The PCR products were fluorescently labeled by primer extension with 6-arboxyfluorescein (6-FAM) 5'-labeled reporter sequence-specific primer (2 min at 95 C, 20 s at 68 C and 10 min at 72 C) and these products were digested with 5U of HpaI (New England Biolabs) for 2h at 37 C. The fragments were purified using Qiaquick PCR columns (Qiagen), analyzed on an ABI 3130xL genetic analyzer (Applied Biosystems) with peak positions identified by using a set of X-rhodamine (ROX)-labeled MapMarker1000 molecular weight standards (BioVentures). The raw capillary electrophoresis data was processed using Attagraph software (Attagene).
With `CCCCCCCCCCN`, the result was inactive.

As for `O=C1CCCCCCCCCCOCCCCO1`, the outcome was inactive.

Turning to `Cc1ccc(C(=O)O)o1`, the outcome was inactive.

On to `CCCCNC(=O)NS(=O)(=O)c1ccc(N)cc1`, for which the compound was classed as inactive.

As to `O=C(O)CCCCCCCCCCC(=O)O`, the outcome was inactive.

For `O=[N+]([O-])c1ccc(C=Cc2ccc([N+](=O)[O-])cc2S(=O)(=O)O)c(S(=O)(=O)O)c1`, the compound was called inactive.

`CC1=CCC2C(C1)C2(C)C` (stereo not given): the AC50 is 49.1 µM (active).

On to `O=C(O)CN(CCN(CC(=O)O)CC(=O)O)CCN(CC(=O)O)CC(=O)O`, for which the compound was classed as inactive.

With `CC(C)c1cccc(O)c1`, the compound was classed as inactive.

Take `CCCCCCCCCCCCN(CCCCCCCCCCCC)CCCCCCCCCCCC`: the outcome was inactive.

For `CC[Si](OC(C)=O)(OC(C)=O)OC(C)=O`, the compound was called inactive.

For `CCCCCCCCCCCCCCCC(=O)O`, the result was inactive.

In the case of `CC(O)C(C)O` (stereo not given), the result was inactive.

For `CCCCCCOC(=O)CCCCC`, the compound was classed as inactive.

As to `COc1nc(C)nc(N)n1`, the outcome was inactive.

`C=C(C)C(=O)OCc1ccccc1`: the compound was classed as inactive.

Turning to `CCO[Si](CCCS)(OCC)OCC`, the compound was called inactive.

Regarding `CCCc1c(OCCCOc2ccc(OCC(=O)O)cc2)ccc(C(C)=O)c1O`, the outcome was inactive.

On to `Nc1cc(N)cc(C(=O)O)c1`, for which the outcome was inactive.

Turning to `C[C@]12CC[C@H]3[C@@H](CCC4=CC(=O)CC[C@@]43C)[C@@H]1CC[C@@H]2C(=O)CO`, the call was inactive.

In the case of `CO[Si](CCCn1c(=O)n(CCC[Si](OC)(OC)OC)c(=O)n(CCC[Si](OC)(OC)OC)c1=O)(OC)OC`, the outcome was inactive.

As for `CCN(CC)CCOC(=O)c1ccc(N)cc1`, the result was inactive.

Regarding `COCCOCCOCCOCCOCCO`, the call was inactive.

With `CC(C)(Oc1ccc(CCNC(=O)c2ccc(Cl)cc2)cc1)C(=O)O`, the compound was called inactive.

As for `CCCC(=O)C(C)=O`, the outcome was inactive.

In the case of `COC(=O)C1=C(C)NC(C)=C(C(=O)OCCN(C)Cc2ccccc2)C1c1cccc([N+](=O)[O-])c1` (stereo not given), the call was inactive.

As for `O=C1OC2(c3cc(Br)c(O)c(Br)c3Oc3c2cc(Br)c(O)c3Br)c2c(Cl)c(Cl)c(Cl)c(Cl)c21`, the call was inactive.

Turning to `O=c1[nH]nnc2ccccc12`, the call was inactive.

Consider `Cc1ccc(C=O)cc1`, for which the compound was called inactive.

Turning to `OCC(CO)(CO)COCC(CO)(CO)CO`, the compound was called inactive.

Regarding `CC(=O)O[C@H](CC(=O)[O-])C[N+](C)(C)C`, the result was inactive.

Regarding `O=C(O)c1cccc([N+](=O)[O-])c1`, the result was inactive.

Regarding `NCCNCCN`, the compound was classed as inactive.

Turning to `CCC(C(=O)NC(N)=O)c1ccccc1` (stereo not given), the compound was classed as inactive.

As for `CCC(C)CCCC(C)(C)O` (stereo not given), the compound was classed as inactive.

`CNCCCC12CCC(c3ccccc31)c1ccccc12`: the call was inactive.

Consider `COC(=O)Cc1cccc2ccccc12`, for which the compound was called inactive.

As to `CC(C)(C)C(=O)c1ccccc1`, the outcome was inactive.

On to `CC(CCO)CCc1ccccc1` (stereo not given), for which the call was inactive.

For `CC(C)=CCC[C@](C)(O)[C@@H]1CC=C(C)CC1`, the call was inactive.
